This is a sample that favours compounds with a hit; in the whole collection about 3.4% have one here.
PKM2 activator: qHTS Assay for Activators of Human Muscle isoform 2 Pyruvate Kinase; Pyruvate kinase PKM (Homo sapiens), P14618; Potency, µM (series often up to 57.5 µM), for the others: top-dose activation, actives largely listed as activators; purified PKM2, Kinase-Glo ATP luminescence, activation; response scale: 0% is enzyme alone, no compound; 0.34% of 260,000 active; further: on the % scale 0 is the no-effect control and ±100 the full control effect; nearly all actives have a fitted effect of over 55% in size
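Kinase-Glo luminescence reports ATP generated from ADP (0.1 mM) and PEP (0.5 mM) by purified hPK-M2 after 1 h at room temperature, pH 7.2 imidazole buffer; intermediate enzyme activity allows detecting inhibitors and activators.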
PLK1 PBD inh: qHTS for Inhibitors of PLK1-PDB (polo-like kinase 1 - polo-box domain): Primary Screen. Serine/threonine-protein kinase PLK1 (Homo sapiens), P53350. Plk1 PBD binding of FITC phosphopeptide, fluorescence polarization. Potency, µM, without a hit: max response, negative = inhibition, hits mostly inhibitors. 2.8% of 360,000 active. AID 720504, 2013; further: series mostly up to about 57 µM; on the % scale 0 is the no-effect control and ±100 the full control effect; nearly all actives have a fitted effect of over 65% in size
Mito fusion yeast: qHTS Assay for Small Molecule Inhibitors of Mitochondrial Division or Activators of Mitochondrial Fusion | Potency, µM (titrated, usually from 46.1 µM), inactives show at the top dose growth rescue (activation), most hits filed as activators | S. cerevisiae fusion-defective mutant growth rescue, CellTiterGlo 48 h | 0.23% of 320,000 active | AID 485298, 2010; further: % of control where 0% means no effect; nearly all actives have a fitted effect of over 45% in size
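S. cerevisiae fusion-defective temperature-sensitive mutants (e.g. fzo1-1, mgm1-5) grown 48 h at 37C in YPEG (ethanol/glycerol non-fermentable) medium with 23 nl compound per well; growth rescue read as CellTiterGlo luminescence.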
GLS inhibitor: qHTS for Inhibitors of Glutaminase (GLS); Glutaminase kidney isoform, mitochondrial (Homo sapiens), O94925; GLS enzymatic activity, qHTS titration; Potency, µM (series often up to 45.5 µM), for inactives: at the highest dose activity change, negative = inhibition, actives largely listed as inhibitors; 0.21% of 410,000 active; AID 624170, 2012; further: on the % scale 0 is the no-effect control and ±100 the full control effect
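hKGA in 45 mM KH2PO4 (pH 8.2), 0.02% Tween-20 with compound, then 1mM L-Glutamine (stock as added) plus glutamate oxidase/HRP/Amplex red coupling mix. Fluorescence read initially and after 30 min at RT; signal change reflects glutamate formation.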
GCN5L2 inh: qHTS Assay for Inhibitors of GCN5L2; GCN5L2 HAT assay, ThioGlo1 CoA-SH fluorescence; Histone acetyltransferase KAT2A (Homo sapiens), Q92830; 0.21% of 390,000 active; Potency, µM (highest dose often 58.9 µM), for the others: at the highest dose activity change, negative = inhibition, hits mostly inhibitors; further: on the % scale 0 is the no-effect control and ±100 the full control effect
Target sequence (Q92830 whole entry, looked up): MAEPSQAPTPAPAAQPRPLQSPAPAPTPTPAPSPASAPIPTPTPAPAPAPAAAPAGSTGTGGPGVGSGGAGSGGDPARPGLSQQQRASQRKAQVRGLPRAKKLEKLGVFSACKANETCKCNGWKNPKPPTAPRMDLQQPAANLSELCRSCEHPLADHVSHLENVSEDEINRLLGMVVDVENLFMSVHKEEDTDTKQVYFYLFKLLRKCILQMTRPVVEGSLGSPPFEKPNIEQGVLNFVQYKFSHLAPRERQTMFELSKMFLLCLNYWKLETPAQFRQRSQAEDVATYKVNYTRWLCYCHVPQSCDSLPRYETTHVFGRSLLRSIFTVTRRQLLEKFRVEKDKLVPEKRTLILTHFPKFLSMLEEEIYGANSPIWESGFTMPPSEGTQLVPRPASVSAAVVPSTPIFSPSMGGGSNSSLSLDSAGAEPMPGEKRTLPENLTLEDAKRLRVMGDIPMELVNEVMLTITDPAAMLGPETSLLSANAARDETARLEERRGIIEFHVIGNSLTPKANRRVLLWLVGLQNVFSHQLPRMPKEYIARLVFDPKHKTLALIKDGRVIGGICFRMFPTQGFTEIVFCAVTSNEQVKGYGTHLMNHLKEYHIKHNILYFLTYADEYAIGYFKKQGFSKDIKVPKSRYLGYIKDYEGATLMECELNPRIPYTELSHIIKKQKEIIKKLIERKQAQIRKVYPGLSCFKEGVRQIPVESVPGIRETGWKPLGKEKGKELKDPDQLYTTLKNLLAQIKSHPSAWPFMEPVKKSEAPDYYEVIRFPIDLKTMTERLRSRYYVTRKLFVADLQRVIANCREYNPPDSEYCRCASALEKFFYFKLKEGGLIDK
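Free CoA generated was detected with ThioGlo1 (50uM) fluorescence at Ex340nm/Em540nm, read immediately and after 20 min at room temperature. Enzyme, 20 nM in HEPES pH 7.5 buffer, saw compounds 15 min before adding 75uM H3(1-25) peptide and 70uM acetyl-CoA.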
VDR inh: Inhibitors of the vitamin D receptor (VDR): qHTS; Vitamin D3 receptor (Homo sapiens), P11473; VDR-SRC2-3 peptide fluorescence polarization, 2 h; Potency, µM, without a hit: max response, negative = inhibition, hits mostly inhibitors; 0.93% of 400,000 active; further: on the % scale 0 is the no-effect control and ±100 the full control effect
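Two reagent solutions held at 4 deg C in the dark were dispensed, compounds pinned at 23 nl, and the mixture incubated 2 h at room temperature. Read-out: fluorescence polarization of VDR–SRC2-3 peptide binding.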
TbPYK inh: qHTS of Trypanosoma Brucei Inhibitors: Confirmatory Assay for Cherry-picked Compounds; AID 720569, 2013; Potency, µM (titrated, usually from 76.9 µM), for the others: top-dose activity change, negative = inhibition, hits mostly inhibitors; 67% of 890 active; shares compounds with PLK1 PBD inh; recombinant TbPYK, Kinase-Glo ATP luminescence; further: on the % scale 0 is the no-effect control and ±100 the full control effect; nearly all actives have a fitted effect of over 70% in size
TbPYK orthogonal: qHTS of Trypanosoma Brucei Inhibitors: Orthogonal Assay for Cherry-picked Compounds; recombinant TbPYK, ADP-Glo luminescence, 60 min; shares compounds with PLK1 PBD inh; Potency, µM (series often up to 76.9 µM), for inactives: top-dose activity change, negative = inhibition, actives largely listed as inhibitors; 62% of 890 active; further: on the % scale 0 is the no-effect control and ±100 the full control effect; nearly all actives have a fitted effect of over 75% in size
* = called active by the depositor; ? = inconclusive; . = not tested or not shown; [ ] = remark or other dose. The call rests on the fitted dose curve; in most records, active means well fitted curve in the direction sought with a large enough effect; inconclusive means small, poorly fitted or top-dose-only effect, or another doubt; inactive means no such curve, though single readings can be large; an effect the other way counts as inactive or inconclusive. Potency means the concentration at half of the fitted maximal effect.

SMILES	PKM2 activator	PLK1 PBD inh	Mito fusion yeast	GLS inhibitor	GCN5L2 inh	VDR inh	TbPYK inh	TbPYK orthogonal
Cc1ccc(/C=C/C(=O)N2CCN(S(=O)(=O)c3ccc(C)c(C)c3)CC2)o1	?	23.8µM*	7.7%	14.2%	-15.8%	?	12.6µM*	15.8µM*
CCn1c(CCNC(=O)c2cccs2)nnc1SCC(=O)c1ccc(OC)cc1	.	?	.	6.0%	.	-12.7%	0.891µM*	14.1µM*
CC(=O)N1c2ccc(S(=O)(=O)N3CCC(C(=O)NCc4ccc(N(C)C)cc4)CC3)cc2CC1C (stereo not given)	.	-10.3%	-15.4%	26.8%	-2.8%	-1.4%	.	.
CC1CCCC(C)N1C(=O)CSc1nc(N)c(-c2ccccc2)c(=O)[nH]1 (stereo not given)	-12.4%	-3.0%	?	1.2%	0.0%	13.4%	.	.
COc1cccc(/C=C2\C(=O)C(=O)c3ccccc32)c1	18.3%	0.794µM*	-1.1%	44.4%	-3.9%	89.1µM*	31.6µM*	?
CCN(CC)C(=O)c1sc2nc(N3CCOCC3)c3c(c2c1N)CCCC3	-1.0%	?	10.0%	-18.6%	-10.4%	-11.3%	7.94µM*	4.47µM*
CC(=O)C1=C(C)NC(SCC(=O)c2ccccc2)=C(C#N)C1CC(C)C (stereo not given)	-14.7%	-26.3%	11.3%	-5.7%	-3.0%	-15.0%	?	39.8µM*
CCCCCCCNC(=O)C1(CC2CC(c3ccc(Cl)cc3)=NO2)CCN(C(=O)C2(C)CC2)CC1 (stereo not given)	-2.0%	8.5%	-27.0%	2.6%	-2.6%	-11.3%	.	.
C[C@H](CO)N1C[C@H](C)[C@@H](CN(C)S(C)(=O)=O)OCc2cnnn2CCCC1=O	.	-5.1%	.	-3.9%	.	.	.	.
CCCCNC(=O)n1c(SC)nc2ccccc21	-6.6%	?	6.4%	6.5%	-4.8%	-6.1%	.	.
CSC1=C(C#N)C(c2ccc(Cl)cc2)C2=C(CC(C)(C)CC2=O)N1 (stereo not given)	-0.8%	-9.0%	6.8%	-5.9%	0.4%	-16.1%	.	.
COc1ccccc1C(=O)Nc1ccc(OCC(=O)N2CC(C)CC(C)C2)cc1 (stereo not given)	.	3.7%	-3.5%	-2.4%	-5.8%	-6.9%	.	.
CC1=C(C(=O)N2CCCCCC2)CC(CC(=O)NCCCCc2ccccc2)C(=O)N1Cc1ccccc1 (stereo not given)	.	-0.1%	.	1.7%	.	.	.	.
COc1ccc(OC)c(C2NC(=O)c3sc(=S)n(-c4ccccc4)c3N2)c1 (stereo not given)	?	?	3.8%	2.0%	-3.7%	89.1µM*	2µM*	2.51µM*
CC[N+](CC)(CC)CCOC(=O)C(C1CCCC1)C1CCCC1	.	.	.	1.5%	.	.	.	.
COc1ccc(C(=O)Nc2ccc(N3CCCC3)cc2)cc1OC	-12.4%[11.5 µM]	3.9%	-7.6%	.	-5.7%	9.8%	?	-24.7%
Cc1ccc(-n2c(SCC(=O)Nc3ccc4c(c3)OCO4)nnc2-c2cccs2)cc1	-6.1%	-4.9%	-1.5%	-2.7%	0.9%	-7.9%	1.78µM*	4.47µM*
COc1cc(/C=N/n2c(-c3ccccc3)n[nH]c2=S)ccc1O	-2.3%	-6.3%	5.9%	-27.3%	-8.4%	-17.3%	.	.
O=C(CN1CCN(c2ccc(O)cc2)CC1)Nc1ccccc1C(=O)NCCc1ccccc1	.	3.5%	9.0%	35.8%	?	-2.7%	2.51µM*	5.01µM*
O=C(Nc1ccccc1Br)c1ccccc1-c1ccccc1	0.7%	-8.5%	?	-1.1%	-8.3%	-9.5%	.	.
CC(C)CC1CC(=O)OC1(C)C(=O)CSc1nc2ccccc2s1 (stereo not given)	-0.5%	18.9µM*	-4.2%	-7.1%	-5.7%	-18.9%	?	?
Cc1ccc(NC(=O)c2ccc(Cl)c(N3C(=O)C=CC3=O)c2)cc1	20µM*	3.36µM*	-3.1%	-9.4%	17.8µM*	17.8µM*	5.62µM*	12.6µM*
O=C(Oc1ccc2ccc(=O)oc2c1)c1ccccc1	0.7%	-0.1%	0.5%	2.1%	-16.8%	7.7%	.	.
COc1cccc(/C=N/NC(=O)C(C)Cn2cnc3ccccc32)c1 (stereo not given)	-1.3%	1.1%	-0.7%	0.0%	-2.2%	2.0%	.	.
Cc1cccc(N2CCN(C(=O)COc3noc4nc(C)cc(C)c34)CC2C)c1 (stereo not given)	.	-5.6%	.	11.8%	.	.	.	.
SMILES	PKM2 activator	PLK1 PBD inh	Mito fusion yeast	GLS inhibitor	GCN5L2 inh	VDR inh	TbPYK inh	TbPYK orthogonal
CCC(C)Sc1cccc(-c2nc3ccc(C)cn3c2NC2CCCCC2)c1 (stereo not given)	.	4.9%	4.6%	-7.3%	?	3.7%	.	.
C=C(C)CN1CCN(S(=O)(=O)c2ccc(C)c(N(C)S(=O)(=O)c3ccc(C)cc3)c2C)CC1	6.1%	3.5%	9.5%	5.1%	-10.2%	15.2%	.	.
O=[N+]([O-])c1cnc(Sc2ccncn2)c([N+](=O)[O-])c1	.	1.19µM*	.	34.5%	.	.	-90.3%	?
COc1cc(-c2nnc(-c3cc(OC)c(OC)c(OC)c3)o2)cc(OC)c1OC	-1.5%	-0.6%	-8.0%	-1.5%	-11.8%	4.9%	.	.
CC(OC(=O)C1=Cc2ccccc2OC1)C(=O)NCC1CCCO1 (stereo not given)	.	11.9µM*	.	-22.3%	.	?	-6.8%	-7.2%
COc1ccc(OC)c(NC2c3ccccc3C(=O)N2Cc2ccc3c(c2)OCO3)c1 (stereo not given)	11.5%	-6.8%	10.0%	-10.1%	0.0%	0.6%	?	35.5µM*
COC(=O)C1=C(C(=O)OC)C(C(=O)OC)C(C(=O)OC)C(C(=O)OC)(C(=O)OC)C(C(=O)OC)=C1C(=O)OC (stereo not given)	.	10.6µM*	.	8.5%	.	39.8µM*	28.2µM*	35.5µM*
CCOC(=O)CCSc1nc(N2CCOCC2)c2c(c1C#N)CC(C)(C)OC2	.	-10.4%	0.0%	-5.8%	-5.4%	-7.9%	11.2µM*	11.2µM*
Cn1c(=O)c2c(nc(SCC(=O)O)n2Cc2cc3c(cc2Cl)OCO3)n(C)c1=O	-3.8%	-5.6%	-1.5%	-26.2%	-4.3%	-5.2%	2µM*	3.98µM*

Screens from PubChem BioAssay.
